Measurements from PMC7826789 (International Journal of Molecular Sciences, 2021).

Test system: JAK3(JH1domain-catalytic)
Conditions: Compound Concentration (nM):1000
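Further: KINOMEscan scanMAX binding as percent activity remaining versus control; lower means stronger binding.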

Row | Compound | Percent Control
1 | COc1ccc2c(-c3ccnc(Nc4cccc(OC(F)(F)F)c4)n3)cnn2n1 [GW810372X] | 65%
2 | CCS(=O)(=O)c1ccc(OC)c(Nc2ncc(-c3cccc(OC)c3)o2)c1 [GW580509X] | 62%
3 | CC1=C(C(=O)Nc2ccc3[nH]ncc3c2)C(c2ccc3ccccc3c2)CC(=O)N1 (stereo not drawn) [GSK270822A] | 3.4%
4 | COc1cccc(-c2c[nH]c3c(N/N=C/c4ccncc4)ncnc23)c1 [GW814408X] | 18%
5 | Cl.O=C(Nc1ccc(Oc2ccc3[nH]c(NC(=O)c4ccco4)nc3c2)cc1)Nc1cc(C(F)(F)F)ccc1F [GW683134A] | 87%
6 | COC(=O)Nc1nc2ccc(Oc3ccc(NC(=O)Nc4cc(C(F)(F)F)ccc4F)cc3)cc2s1.Cl [GW693917A] | 61%
7 | COc1cc(N2CCN(C(C)C)CC2)ccc1Nc1nc(Nc2ccc(F)cc2C(=O)NC[C@@H](O)CO)c2cc[nH]c2n1 [GSK1392956A] | 88%
8 | COc1cc2ncn(-c3cc(O[C@H](C)c4ccccc4Cl)c(C(N)=O)s3)c2cc1OC [GSK237701A] | 100%
9 | Cl.c1ccc(Cc2nc3ccc(Nc4ncnc5ccccc45)cc3[nH]2)cc1 [GR269666A] | 100%
10 | COc1cc(C)c(N(C)C(=O)CN(C)C)cc1Nc1nc(Nc2cccc(F)c2C(N)=O)c2cc[nH]c2n1 [GSK2219385] | 92%
11 | NS(=O)(=O)c1ccc(N/N=C2\C(=O)Nc3ccc(C(=O)NCCc4c[nH]cn4)cc32)cc1 [GW300660X] | 64%
12 | CCS(=O)(=O)c1ccc(OC)c(Nc2ncc(-c3cccc(F)c3)o2)c1 [GW621970X] | 75%
